Data reported in PubChem BioAssay AID2314 (National Center for Advancing Translational Sciences (NCATS), 2010).
In all, about 300,000 compounds went through this assay and about 37,000 (12%) were called active. The sample holds actives, similar compounds and a random draw of the others, so the mix is not that of the screen. Cut-off read from the data, not from the text of the source: active = max response mostly above about 13% (no sharp cut-off); inactive = mostly below about 14%.

Assay: Cycloheximide Counterscreen for Small Molecule Inhibitors of Shiga Toxin; note: read at 38.3 µM for the half of the compounds with a filed dose; 0% is about no effect
Conditions: cell reporter, cycloheximide protein synthesis inhibition counterscreen; hits give high values

SMILES	max response
Cc1sc(NC(=O)C2C3CCC(O3)C2C(=O)O)c(C(=O)OC(C)C)c1-c1ccc(Cl)cc1 (stereo not drawn)	-2.64% (inactive)
COc1ccc(C[C@H](C(=O)O)N2C(=O)c3ccc(C(=O)O)cc3C2=O)cc1	-3.3% (inactive)
CN(CCN1CCOCC1)Cc1nc(-c2ccc3c(c2)OCO3)no1	8.52% (inactive)
O=C1c2ccccc2C(=O)N1c1cccc2ccccc12	-0.411% (inactive)
CC(=C/c1ccccc1)/C=N/NC(=O)c1cc(C)oc1C	34.8% (active)
COc1ccc(N(CC(=O)NCC2CCCO2)C(=O)CCC(=O)Nc2nccs2)c(OC)c1 (stereo not drawn)	-4% (inactive)
CS(=O)(=O)N1CCc2nc(-c3ccccc3)sc2C1	47.1% (active)
CCOC(=O)N1CCN(c2cc(C)c([N+](=O)[O-])cc2F)CC1	16.3% (inactive)
Cc1ccc(Cn2cc(C(=O)NN)c(=O)c3ccc(F)cc32)cc1	-3.85% (inactive)
CC(=O)Nc1ccc(-c2csc(NC=C3C(=O)OC(C)(C)OC3=O)n2)cc1	19.8% (inactive)
COc1ccc(N(CC(=O)NC(C)(C)C)C(=O)c2ccco2)cc1	1.33% (inactive)
O=C(Cn1c(-c2cscn2)nc2ccccc21)Nc1ccc(Cl)cc1	-2.37% (inactive)
COc1ccc(C2=NN(c3nc4ccccc4s3)C(=O)C2)cc1	25.8% (active)
Cc1ccc(NC(=O)CN(C)C(=O)c2ccc(Br)o2)cc1	-4.89% (inactive)
CCS(=O)(=O)c1ccc2oc(SCC(=O)N3c4ccccc4CC3C)nc2c1 (stereo not drawn)	-5.84% (inactive)
CC(C)CC(=O)NC(=S)NNC(=O)c1cccc([N+](=O)[O-])c1	4.5% (inactive)
CCn1c(/C=N/NC(=O)c2ccc(OC)cc2)nc2ccccc21	-2.39% (inactive)
Fc1ccccc1CNC(=S)Nc1ccc(Cl)cc1	6.56% (inactive)
CC1CCCC(NC(=O)c2cccc(N3CCCC3=O)c2)C1C (stereo not drawn)	44.4% (active)
COc1ccc(S(=O)(=O)Nc2ccc3c(c2)OCO3)cc1Cl	1.12% (inactive)
Cc1ccc(C2C3=C(Nc4[nH]n(-c5ccccc5)c(=O)c42)c2ccccc2C3=O)cc1 (stereo not drawn)	-3.8% (inactive)
CCOc1cc(NC(=O)c2ccccc2C(=O)O)c(OCC)cc1NC(=O)c1ccccc1F	-0.886% (inactive)
O=C(NC1CCN(Cc2ccccc2)CC1)c1ccc(Oc2cc(Cl)cc(Cl)c2)o1	-0.55% (inactive)
CNC(=O)c1[nH]cnc1C(=O)N[C@@H](CC(C)C)C(=O)OC(C)(C)C	-1.12% (inactive)
CCn1c(CNc2ccc(OC)cc2)nnc1SCC(=O)c1ccc(OC)cc1	25.8% (active)

SMILES	max response
Cc1cccc(NC(=O)Nc2nnc(-c3ccccc3)o2)c1	2.04% (inactive)
COc1ccc(C(=O)NCCc2ccc(S(N)(=O)=O)cc2)cc1OC	9.83% (inactive)
CCN(CC)CCNC(=O)c1sc2ncn(CC(=O)Nc3ccc(C)c(Cl)c3)c(=O)c2c1C	-6.12% (inactive)
O=C(COC(=O)c1ccccc1C(=O)c1ccccc1)c1ccco1	8.15% (inactive)
Cc1ccc2c(c1)N(CC(=O)N1CCCC(C)C1)C(=O)CO2 (stereo not drawn)	-3.96% (inactive)
COC(=O)c1cc(S(=O)(=O)NCC2CCN(Cc3ccc(Cl)cc3)CC2)cn1C	-2.79% (inactive)
Cc1cccc(-n2c(O)c(C=Nc3ccccc3N)c(=O)[nH]c2=O)c1	39.4% (active)
O=C1/C(=C/c2ccc3c(c2)OCO3)CCC/C1=C\c1ccc2c(c1)OCO2	0.534% (inactive)
CCOC(=O)C1(CCc2ccccc2)CCN(Cc2ccco2)CC1	8.52% (inactive)
O=C(Cc1c[nH]c2ccccc12)OCCOC(=O)Cc1c[nH]c2ccccc12	-4.53% (inactive)
COC(=O)c1ccc(COC(=O)c2cnc(Cl)c(Cl)c2)cc1	34.6% (active)
CCOc1ccc(N/C=C/C(=O)c2cc(OC)c(OC)c(OC)c2)cc1	3.1% (inactive)
CC(NS(=O)(=O)c1ccc(Cl)cc1)C(=O)Nc1ccc2c(c1)OCCO2 (stereo not drawn)	-1.8% (inactive)
O=C(Nc1ccn(Cc2ccccc2F)n1)c1ccc(COc2ccc(Cl)cc2Cl)o1	15.1% (active)
Cc1nc(C)c(C(=O)Nc2cccc(C)c2C)o1	-2.15% (inactive)
O=CN1CCN(C(=O)c2ccc(Br)o2)CC1	1.29% (inactive)
Oc1[nH]c2ccc(Br)cc2c1N=Nc1nn[nH]n1	1.76% (inactive)
CCOc1cc(/C=C2/C(=N)N3OC(C)=CC3=NC2=O)ccc1OC	4.64% (inactive)
Cc1ccc(C)c(-n2cc(CN3CCN(C(=O)c4ncn[nH]4)CC3)c(-c3ccccc3)n2)c1	-1.39% (inactive)
O=C(NCCc1ccc(Cl)cc1)C1CCCN1C(=O)NCc1ccccc1 (stereo not drawn)	-1.54% (inactive)
COC(=O)c1ccc(NC(=O)CSc2nncn2-c2cccnc2)cc1	3.92% (inactive)
COc1ccc(C2CC(c3cccs3)=Nc3ccccc3S2)cc1OC (stereo not drawn)	30.8% (active)
Cc1ccc(SCC(=O)Nc2ncc(C)s2)cc1	25% (active)
CC(=O)c1ccccc1OCc1ccc(C(=O)c2ccccc2)cc1	2.75% (inactive)
O=C(Nc1cccc(-c2cscn2)c1)C1CCN(Cc2ccsc2)CC1	-0.646% (inactive)

SMILES	max response
CN(C)C(=S)Nc1ccc(Br)cc1Cl	-1.09% (inactive)
COC(=O)[C@@H](NC(=O)Nc1cc(Cl)ccc1C)C(C)C	-5.71% (inactive)
O=C(Nc1nnc(-c2ccccc2)o1)c1cc(-c2cccs2)nc2ccccc12	-2.91% (inactive)
COc1ccc(C(CNC(=O)c2ccc(S(=O)(=O)Nc3ccccc3F)cc2)N(C)C)cc1 (stereo not drawn)	-6% (inactive)
C/C(=N\NC(=O)Cc1ccccc1[N+](=O)[O-])c1cccnc1	-0.525% (inactive)
COc1cccc2sc(NNC(=O)c3nc4ccccc4s3)nc12	12.4% (inactive)
Cc1ccc(C(=O)N/C(=C\c2cccs2)C(=O)NCCc2ccccn2)cc1C	31.4% (active)
CCSc1ccccc1C(=O)Nc1ccc2c(c1)OCO2	21.7% (active)
O=C(CSc1cccc[n+]1[O-])c1ccc(Cl)cc1	16.8% (active)
Cc1cc(-c2n[nH]c(=S)n2/N=C/C(Br)=C/c2ccccc2)n[nH]1	95.8% (active)
CN1CCN(S(=O)(=O)c2ccc(NC(=O)c3ccco3)cc2)CC1	12% (inactive)
CCNc1nc(Oc2ccc(C(=O)OC)cc2)nc(N2CCOCC2)n1	-3.34% (inactive)
CCOP(=O)(OCC)C(Nc1cccc(C)c1)c1ccc(F)cc1 (stereo not drawn)	-1.31% (inactive)
CN1CCN(c2nc(Nc3ccc(O)cc3)nc3ccccc23)CC1	-3.27% (inactive)
CC(C)(C)NC(=O)c1cccc(NC(=O)Cc2ccc(Br)cc2)c1	-3.99% (inactive)
CC(=O)Nc1ccc(NC(=S)NC(=O)c2ccc([N+](=O)[O-])c(C)c2)cc1	17.1% (active)
CC1CCN(C(=S)c2cccc([N+](=O)[O-])c2)CC1	-0.525% (inactive)
O=C(Nc1ccccc1-c1ccccc1)c1ccccc1[N+](=O)[O-]	-3.24% (inactive)
CN(Cc1ccccc1)C(=O)COc1ccccc1	41.1% (active)
CC1CCC2CCCCC2N1C(=O)c1cc([N+](=O)[O-])cc([N+](=O)[O-])c1 (stereo not drawn)	10.4% (inactive)
O=c1oc2ccccc2cc1-c1cn(-c2ccccc2)c(=S)[nH]1	7.59% (inactive)
O=C(Cc1c(F)cccc1Cl)Nc1ccc(-n2cnnn2)cc1	8.09% (inactive)
Cc1c(CN2CCCC(C(=O)c3cccc(Cl)c3)C2)c(=O)n(-c2ccccc2)n1C (stereo not drawn)	-3.35% (inactive)
O=C(NC(=S)NC1CCCCC1)c1ccc(Cl)cc1	-1.68% (inactive)
Fc1ccc(-c2nnc(CSc3nnc(-c4ccc5c(c4)OCO5)o3)o2)cc1	26% (active)

SMILES	max response
COc1ccc2occ(C(=O)c3ccc(N=C(C)N(C)C)cc3)c2c1	28.3% (active)
CCOc1ccc(-n2c(SCC(=O)Nc3ccc(OC)cc3)nc3sc4c(c3c2=O)CCN(C)C4)cc1	-3.77% (inactive)
CC(C)(C)c1cc(NC(=O)NN2CCOCC2)nn1-c1c(Cl)cc(Cl)cc1Cl	6.4% (inactive)
O=C(/C=C/c1ccc([N+](=O)[O-])o1)NNC(=O)c1ccc(F)cc1	71.2% (active)
C=C1CCN(C(CC(C)C)C(=O)N2CCOCC2)S(=O)(=O)c2ccccc21 (stereo not drawn)	4.95% (inactive)
CC1CN(CC(=O)NC(C)c2ccccc2)CC(C)O1 (stereo not drawn)	-1.49% (inactive)
CN1CCN(CCCCOc2ccccc2-c2ccccc2)CC1	-2.52% (inactive)
N#C/C(=C/c1cccc([N+](=O)[O-])c1)c1nnc2n1CCCCC2	-4.02% (inactive)
COCCCNC(=O)/C(C#N)=C/c1c(N2CCCCCC2)nc2ccccn2c1=O	5.95% (inactive)
C=CCOc1ccc(/C=C/C(=O)OCC(=O)NC2CCCCCC2)cc1	-2.39% (inactive)
COc1ccc(C=C(C#N)C#N)c(CSc2ccccn2)c1	-3.44% (inactive)
CC1CCN(C(=O)CCc2nnc3ccc(NCc4ccco4)nn23)CC1	-0.588% (inactive)
O=C(/C=C/c1ccc(Cl)cc1Cl)NCc1ccco1	34.8% (active)
CCCN(CCC)C(=O)C1c2ccccc2Oc2ccccc21	3.35% (inactive)
Cc1ccc(CN2CCN(c3ncccn3)CC2)c(C)c1	1.42% (inactive)
COc1ccccc1CNC(=O)c1ccc(N(C)S(=O)(=O)c2ccc(C)cc2)cc1	-0.735% (inactive)
CCN1CCc2nc(NC(=O)c3cc(F)c(F)cc3Cl)sc2C1	18.8% (active)
COC(=O)C1=CN(Cc2ccc(OC)cc2)C=C(C(=O)OC)C1c1ccc(O)c(OC)c1	-3.7% (inactive)
Cc1ccn(CCC(=O)N2c3ccccc3CC2C)n1 (stereo not drawn)	-3.05% (inactive)
CC1(C)SC2c3ccccc3C(=O)N2[C@@H]1C(=O)NCc1ccco1 (stereo partly drawn)	-2.7% (inactive)
COc1ccc(NC(=O)CCS(=O)(=O)c2cc3c(cc2Cl)NC(=O)CO3)cc1OC	-10.6% (inactive)
O=C(N/N=C/c1ccccn1)c1cccnc1	17.5% (active)
CC(=O)Nc1ccc(NC(=S)NC(=O)/C=C/c2ccccc2)cc1	4.54% (inactive)
